Compounds with a hit are over-represented: about 21% of the library has one in this group of screens.
DRD3 antagonist = D3 dopamine receptor (human) antagonism. 360,000 compounds, 2.5% hits. max response, negative = inhibition, %. AID 652054. D3R cells, DiscoveRx beta-arrestin luminescence, antagonist mode; active compounds read low; in the data active = max response below about -50%; inconclusive = no clear call, values can overlap the other calls; also: % is scaled to controls: 0 for no effect and ±100 for the full control effect
Target sequence (P35462 whole entry, looked up): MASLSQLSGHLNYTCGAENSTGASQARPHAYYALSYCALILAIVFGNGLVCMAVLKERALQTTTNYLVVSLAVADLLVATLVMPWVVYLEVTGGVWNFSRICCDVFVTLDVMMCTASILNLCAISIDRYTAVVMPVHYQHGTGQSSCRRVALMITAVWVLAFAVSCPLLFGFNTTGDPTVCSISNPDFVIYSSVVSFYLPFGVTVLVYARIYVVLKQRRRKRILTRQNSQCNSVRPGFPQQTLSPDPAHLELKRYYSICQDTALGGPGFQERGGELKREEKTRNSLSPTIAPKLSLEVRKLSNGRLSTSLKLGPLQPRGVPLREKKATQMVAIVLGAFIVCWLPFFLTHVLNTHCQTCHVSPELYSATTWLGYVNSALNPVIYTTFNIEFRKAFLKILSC
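Cells plated overnight at 1500 cells/well, then exposed to library compounds with dopamine controls for 90 minutes at 37 degrees C. DiscoveRx reagent added for 30–60 minutes at room temperature; luminescence read, quantitative HTS format.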
DRD3 agonist = agonists of human D3 dopamine receptor | P35462 | D3R DiscoveRx beta-arrestin cells, luminescence, 90 min | max activation, % | 410,000 compounds, 0.58% hits; in the data active = max activation above about 30%; also: 0% is about no effect
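Agonist-mode cell screen: cells plated at 1500/well and incubated overnight at 37 °C, then exposed to library compounds for 90 min at 37 °C. Detection reagent was added for 30–60 min at room temperature, and luminescence was read.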
ClpP mod = qHTS Assay for Activators of ClpP. Potency, µM (doses to about 57.5 µM), inactives show at the highest dose activity change, negative = active. ATP-dependent Clp protease proteolytic subunit (Bacillus subtilis (strain 168)), P80244. purified B. subtilis ClpP, FRET peptide cleavage, 20 min. 340,000 compounds, 1.9% hits. AID 651965, 2013; active = well fitted falling curve with a large enough effect; inconclusive = small, poorly fitted or top-dose-only effect; inactive = no such curve, though single readings can be large or run the other way; also: potency is read from the fitted curve at half-maximal effect; the source files actives as falling curves though it sought activators and does not explain the sign; nearly all actives have a fitted effect of over 65% in size
Target sequence (P80244 whole entry, looked up): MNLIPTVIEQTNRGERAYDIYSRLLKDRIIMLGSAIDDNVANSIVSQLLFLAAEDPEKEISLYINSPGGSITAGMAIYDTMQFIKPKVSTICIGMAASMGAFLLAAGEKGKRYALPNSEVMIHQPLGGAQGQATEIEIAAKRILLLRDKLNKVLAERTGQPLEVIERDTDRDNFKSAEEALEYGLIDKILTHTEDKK
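ClpP 10 microg/mL final, pH 8 Tris/KCl buffer with BSA, glycerol, Tween-20; compound pinned in; FRET-FV substrate; RT 20 min; Ex320/Em430; ΔFRET vs ADEP 5.8 microM, DMSO, no enzyme.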
IL1B secr inh = inhibitors of inflammasome signaling (IL-1 beta secretion) | THP-1 LPS/ATP IL-1B secretion, AlphaLISA, 16 h; active compounds read low | activity change, % at 57.5 µM | 360,000 compounds, 4.7% hits; in the data active = activity change below about -50%; inconclusive = mostly about -30% to -49%; also: % is scaled to controls: 0 for no effect and ±100 for the full control effect
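THP-1 cells pretreated 1 hr with compounds (up to 57.5 uM final), then stimulated with LPS (250 ng/mL final) plus ATP (1.25 mM final); secreted IL-1B measured by AlphaLISA after 16 hr, decreased signal indicating inhibition.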
DT40 TDP1 CPT = growth inhibition of DT40 Tdp1-/-;hTDP1 cells with camptothecin (screen for TDP1 inhibitors); chicken DT40 Tdp1-/-;hTDP1 cells + 20 nM CPT, ATP luminescence, 48 h; Potency, µM (doses to about 46.2 µM), for the others: top-dose activity change, negative = growth inhibition, hits mostly inhibitors; 420,000 compounds, 12% hits; AID 686979; also: potency is read from the fitted curve at half-maximal effect; % is scaled to controls: 0 for no effect and ±100 for the full control effect; nearly all actives have a fitted effect of over 55% in size
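Chicken DT40 Tdp1-/- cells complemented with human TDP1, 400 cells/well, exposed to compounds plus 20 nM camptothecin for at least 48 h at 37 C; viability read as ATP content by CellTiter-Glo luminescence.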
TDP1 cell noCPT = qHTS for Inhibitors of human tyrosyl-DNA phosphodiesterase 1 (TDP1): qHTS in cells in absence of CPT; Potency, µM (highest dose often 46.2 µM), inactives show top-dose activity change, negative = growth inhibition, usual class: inhibitors; DT40 Tdp1-/- hTDP1 cells, no CPT, ATP luminescence, 48 h; 420,000 compounds, 15% hits; also: potency is read from the fitted curve at half-maximal effect; % is scaled to controls: 0 for no effect and ±100 for the full control effect; nearly all actives have a fitted effect of over 55% in size
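Seeded 400 DT40-hTDP1 cells/well (vehicle DMSO, no 20 nM CPT); pinned compounds; ≥48 hr at 37 °C; CellTiter-Glo luminescence as viability measure.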
* hit, by the source's call; ? = inconclusive; · = not tested or not shown; [ ] = another dose, or the depositor's remark. Unless noted, calls follow the shape of the dose curve; as a rule, active = well fitted inhibition curve with a large enough effect; inconclusive = small, poorly fitted or top-dose-only effect; inactive = flat fitted curve, though single readings scatter.

SMILES	DRD3 antagonist	DRD3 agonist	ClpP mod	IL1B secr inh	DT40 TDP1 CPT	TDP1 cell noCPT
O=C(NCCc1ccccc1)c1ccc(Cl)c(S(=O)(=O)N2CCOCC2)c1	-10	5	-2%	-23	?	-29%
O=S(=O)(c1ccc(S(=O)(=O)N2CCN(C/C=C/c3ccccc3)CC2)cc1)N1CCCC1	-15	2	2%	13	?	12µM*
CCN(CC)C(=O)Cn1cc(SCC(=O)Nc2cccc(F)c2)c2ccccc21	·	5	-7%	·	-6%	-13%
CCOc1cc(NC(=O)c2ccccc2C)c(OCC)cc1NC(=O)C1=Cc2ccccc2OC1	10	1	0%	0	7.3µM*	5.8µM*
O=C(CCN1C(=O)COc2ccccc21)NCCN1CCN(c2ccccc2F)CC1	-64*	-18	1%	-2	-1%	1%
COc1ccccc1CNC(=O)Cn1nc(C)c([N+](=O)[O-])c1C	12	8	·	18	-6%	-13%
COC(=O)CN1CCN(C(=O)c2ccco2)CC1	18	0	2%	8	1%	4%
Cc1oc(-c2cccc(NC(=O)c3ccccn3)c2)nc1CNC(=O)c1cc(F)c(F)cc1F	·	·	·	·	-10%[9.04 µM]	-14%
NC(=O)c1cc(Cc2ccccc2)sc1NC(=O)c1ccco1	14	4	-12%	-56*	?	12µM*
Clc1cc(/C=N\NC2=NCCN2)cc(Cl)n1	?	-4	·	9	-21%	?
CCN(CC)S(=O)(=O)c1ccc2oc(SCC(=O)Nc3cc(C)on3)nc2c1	32	-3	-2%	-14	0.65µM*	0.73µM*
CN(C)/C=C1/Sc2ccccc2C1=O	20	-4	-5%	20	-8%	-22%
COc1cccc(C(=O)N(Cc2ccc3c(c2)OCO3)Cc2nc3ccccc3c(=O)[nH]2)c1	3	-4	-1%	-11	?	-26%
CC(N)c1csc(Nc2cc(Oc3ccccc3)ncn2)n1 (configuration not stated)	15	7	-1%	-65*	?	0.041µM*
NC1=NC[C@H](Cc2ccc(O)cc2)N1CCC12CC3CC(CC(C3)C1)C2	1	1	1%	?	8.2µM*	?
COC(=O)c1ccc(C23CC4(C2)[C@H](CN(CC2CCCCC2)[C@@H]4c2ccccc2)C3c2ccc(Cl)nc2)cc1 (some centres not stated)	?	-19	-1%	-10	?	?
CN(C(=O)COC(=O)C1COc2ccccc2O1)C1(C#N)CCCCC1 (configuration not stated)	0	2	-2%	0	7%	5%
CN1CCN(c2ccnc(N(C)CCCCCCN)n2)CC1	·	·	5%	·	13µM*	?
Cc1ccc2nc(/C(C#N)=C\c3cc(O)ccc3[N+](=O)[O-])[nH]c2c1	-8	1	·	3	-8%	-22%
CN(C)c1ccc(-c2noc(C3CC(=O)N(c4ccc5c(c4)OCCO5)C3)n2)cc1 (configuration not stated)	·	-4	0%	·	4.6µM*	2.9µM*
O=C(Nc1ccc(N2CCOCC2)c(Cl)c1)c1cccc(F)c1	-12	-5	-8%	-54*	-25%	?
CN1C(=O)NC2(O)C(=O)c3ccccc3C12O (configuration not stated)	-60*	9	-3%	35	12µM*	10µM*
CCCCCCC(=O)Nc1c2c(nc3ccccc13)N(C)CC2	10	3	28µM*	15	?	-21%
O=S(=O)(Nc1ccc(Br)cc1)c1cccc(NS(=O)(=O)c2cccs2)c1	-30	-3	-1%	25	-20%	-10%
Cc1c2cnccc2c(C)c2c1oc1ccccc12	5	3	?	-73*	?	23µM*
SMILES	DRD3 antagonist	DRD3 agonist	ClpP mod	IL1B secr inh	DT40 TDP1 CPT	TDP1 cell noCPT
CCOc1cccc(/C=C/c2cc(C(=O)O)c3ccccc3n2)c1OC	-21	1	-20%	-2	-11%	-7%
CCNC(=O)c1cc2c(c(-c3cccc(-c4cncnc4)c3)n1)[C@@H](CCO)N(C(C)=O)C2	-5	-10	-1%	29	-12%	-5%
COc1ccc(NC(=O)c2cc(C3CCCCN3C(=O)C3CC3)on2)c(C)c1 (configuration not stated)	-111*	-23	-3%	-12	?	-24%
NC(=O)[C@@H]1CCCN1C(=O)CCN1Cc2ccccc2OC(c2ccccc2F)C1 (some centres not stated)	·	·	·	·	14%[9.04 µM]	-8%
CC1=CC(C)(C)N2C(=O)C3(N=C(N)NC(Nc4ccccc4)=N3)c3cc(C)cc1c32 (configuration not stated)	-3	-3	1%	-78*	?	18µM*
Cc1cc(O)c2c(CN3CCN(Cc4ccccc4)CC3)cc(=O)oc2c1	27	0	1%	-19	?	15µM*
OC(c1ccc(-c2ccccc2)cc1)c1ncc(-c2ccccc2F)[nH]1 (configuration not stated)	-21	1	-7%	9	?	?
CSc1ccc(CCNC(=O)NCc2noc3ccccc23)cc1	·	-2	-1%	·	?	?
CC1=C(C(=O)OC(C)C)C(c2ccc(O)cc2)NC(=O)N1 (configuration not stated)	12	7	·	0	-1%	-4%
CC(=O)CSc1nnc2c3ccccc3nc(C(C)(C)C)n12	10	5	-3%	8	-11%	-16%
O=C(NCC1CCCN1S(=O)(=O)c1cccs1)c1cccc([N+](=O)[O-])c1 (configuration not stated)	0	-16	-2%	-13	?	-28%
Cc1cc(C)c2c(c1)/C(=C/C(=O)c1ccc(Br)s1)C(=O)N2	?	-5	-2%	-106*	4.6µM*	3.7µM*
C=CCn1c(O)c(N=O)c2cc(C)ccc21	10	-12	·	-52*	-33%	?
CC(=O)Nc1cccc(-c2csc(C(NC(C)=O)c3ccc(F)c(F)c3)n2)c1 (configuration not stated)	15	8	1%	-4	-11%	-22%
CSCCC(NS(=O)(=O)c1ccc2c(c1)oc(=O)n2C)C(=O)N1CCN(c2ccc(C(C)=O)cc2)CC1 (configuration not stated)	·	-14	2%	·	-20%	-23%
Cc1ccc(NC(=O)c2ccc3c(O)c(S(=O)(=O)c4ccc(Cl)cc4)c(=O)[nH]c3c2)cc1	·	-7	2%	·	0%	0%
